Experimental data from PubChem BioAssay (NCI).
Values joined by “and” are separate entries in the source; they are usually repeats but may differ in a detail not shown here. Equal entries are not always repeated. About 79,000 compounds went through this panel and 15% of them were active in at least one assay; those are over-represented in the sample as a whole. Values without a mark were called inactive. Active and inactive are the calls of the source. Rule as the data show it: active = growth inhibition above about 70%; inactive = the rest.

Assay: NCI Yeast Anticancer Drug Screen. Data for the rad52 strain (AID 147);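 also: 0% = growth of vehicle-treated control cultures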
Conditions: S. cerevisiae rad52 mutant growth inhibition, stronger effect = higher value
Method: Growth inhibition of yeast strains with defined genetic alterations is measured as a screen for potential anti-cancer activity. Selected strains with alterations in DNA damage repair or cell cycle control were exposed to compounds and growth inhibition was measured relative to vehicle treated controls. The strain used in this assay is rad52

| Compound | growth inhibition (at 1.2 µM) | growth inhibition (at 3.7 µM) | growth inhibition (at 11.0 µM) | growth inhibition (at 33.0 µM) | growth inhibition (at 100.0 µM) |
| --- | --- | --- | --- | --- | --- |
| Cn1c(-c2ccc(/C=N\N3CCN(/N=C/c4ccc(-c5c[n+]6ccccc6n5C)cc4)CC3)cc2)c[n+]2ccccc12 | -56% | -61% | -48% | 23% | 82% (active) |
| CN(C)/C=C/c1nnc([N+](=O)[O-])s1 | -2% | -3% | 5% | 28% | 98% (active) |
| C[C](C)(C)[Ge]([O][Ge]([c]1ccccc1)[c]1ccccc1)([O][Ge]([c]1ccccc1)[c]1ccccc1)[C](C)(C)C | 1% | 15% | 53% | 74% (active) | 78% (active) |
| Nc1ccc2c(c1)C(=O)c1ccc(F)cc1-2 | 13% | 24% | 43% | 47% | 53% |
| Cc1ccc2c3ccc4c(c3n(C)c2c1)C(=O)C=CC4=O | -55% | -66% | -53% | -37% | 22% |
| C#CCN(Cc1ccc2nc(N)[nH]c(=O)c2c1)c1ccc(C(=O)NC(CCC(=O)O)C(=O)O)cc1 (stereo not given) | 19% | 29% | 28% | 73% (active) | 88% (active) |
| Cc1cc(C(C)(C)C)c(OCCCN2CCOCC2)c(C(C)(C)C)c1 | -5% | -9% | -14% | -3% | 96% (active) |
| CN(C)CCOC1(Cc2ccc(Cl)cc2Cl)CCC(C(C)(C)C)CC1 (stereo not given) | 1% and -3% | 1% and 0% | 99% (active) and 98% (active) | 99% (active) | 99% (active) and 97% (active) |
